Results published in PubChem BioAssay AID720648 (The Scripps Research Institute Molecular Screening Center, 2013).
The whole screen tested about 370,000 compounds, of which about 3,100 (0.84%) were called active. The list comes from a sample in which actives are over-represented; it also holds similar structures and randomly drawn compounds. Values without a mark were called inactive.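 How the source made its calls: active means inhibition above the mean of compounds lying between control limits plus 3 SD, set per campaign (cut at about 8.5% in these data); inactive means the rest.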

molecular target: Disintegrin and metalloproteinase domain-containing protein 17 (Homo sapiens) (UniProt P78536); experiment: ADAM17 inhibitors, primary screen, biochemical, QFRET (AID 720648); conditions: recombinant ADAM17, EDANS/DABCYL FRET peptide cleavage; at 6.95 µM; active compounds read high;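 further: 0% = DMSO-only wells as the low control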
Sequence (P78536 215-824 limits assumed): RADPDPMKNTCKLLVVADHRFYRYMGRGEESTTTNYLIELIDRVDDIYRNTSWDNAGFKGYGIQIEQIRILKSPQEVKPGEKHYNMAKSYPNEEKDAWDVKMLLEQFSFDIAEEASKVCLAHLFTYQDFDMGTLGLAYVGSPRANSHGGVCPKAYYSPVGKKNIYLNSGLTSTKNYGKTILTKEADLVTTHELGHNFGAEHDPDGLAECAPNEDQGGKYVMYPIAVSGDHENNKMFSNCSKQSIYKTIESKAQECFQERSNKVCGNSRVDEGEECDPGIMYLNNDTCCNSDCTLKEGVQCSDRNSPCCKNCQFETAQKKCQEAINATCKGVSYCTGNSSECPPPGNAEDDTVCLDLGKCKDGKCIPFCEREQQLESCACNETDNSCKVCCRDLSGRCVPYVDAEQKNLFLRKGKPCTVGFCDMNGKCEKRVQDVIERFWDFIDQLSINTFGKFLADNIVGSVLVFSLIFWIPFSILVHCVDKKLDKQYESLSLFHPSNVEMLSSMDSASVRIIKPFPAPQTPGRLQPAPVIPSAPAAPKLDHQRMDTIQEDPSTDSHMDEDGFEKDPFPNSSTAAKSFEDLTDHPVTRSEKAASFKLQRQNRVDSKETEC

SMILES	inhibition
C=CCN1C(=O)[C@@H](CC(=O)N2CCN(C(=O)OCC)CC2)[C@]2(C(=O)OCC)CCCCC/C=C/12	-4.2%
COc1ccc(C(=O)OCCN(C)C2CN(Cc3cn(Cc4cccc(C)c4)nn3)S(=O)(=O)C2)cc1OC (stereo not given)	0%
CN(C)CC(=O)N[C@@H]1C[C@@H]2O[C@H](CO)CC[C@@H]2O[C@@H]1CCc1ccc(C#Cc2ccccc2)cc1	3.01%
CCCCOCCCNC(=O)C[C@H]1C[C@@]2(C(=O)OC)C(=C[C@H](C(C)(C)C)O[C@@H]2C)N(CCc2ccc(OC)c(OC)c2)C1=O	4.52%
COc1ccc(NC(=O)COC(=O)CNC(=O)C2CCCCC2)cc1	-0.83%
O=S1(=O)c2c(cccc2N2CC[C@H](O)C2)O[C@@H]2CCN1C2	-10.8%
O=C(NCc1ccco1)C1CCCN(S(=O)(=O)c2ccc(Cl)s2)C1 (stereo not given)	-1.38%
CCOc1cc(C(=S)N2CCOCC2)ccc1OS(=O)(=O)c1ccc(Br)cc1	-3.87%
COc1ccc(S(=O)(=O)Nc2ccc(O)c(Sc3nc4ccccc4s3)c2)cc1	9.23% (active)
C[C@@]12C(=O)N(c3cccc(Br)c3)C(=O)N1[C@H](c1ccc(Cl)cc1)[C@@H]1C(=O)N(C3CCCCC3)C(=O)[C@@H]12	13.3% (active)
O=C(C1CCCN1S(=O)(=O)c1ccccc1)N1CCc2ccccc2C1 (stereo not given)	1.33%
CSCCC(NC(=O)COc1ccccc1)C(=O)N1CCN(c2cccc(C(F)(F)F)c2)CC1 (stereo not given)	0.72%
C#CCN(C[C@H]1[C@H](OC(=O)NC2CCCC2)[C@H](OC(=O)NC2CCCC2)C[C@H]2C(=O)N(c3ccccc3)C(=O)[C@@H]12)S(=O)(=O)c1ccc(C)cc1	9.64% (active)
CC(C)(C)OC(=O)CNC(=O)c1[nH]cnc1C(=O)N[C@@H](Cc1ccccc1)C(=O)OCc1ccccc1	11.2% (active)
COc1ccc([N+](=O)[O-])cc1NCC(=O)c1ccc(C)cc1	0.13%
Clc1ccc(-n2c(SC/C=C/c3ccccc3)nnc2-c2ccco2)cc1	8.36%
COc1cccc(C2CC(c3ccccc3)=NN2S(=O)(=O)c2ccccc2)c1OC (stereo not given)	14% (active)
O=C(CSc1nc2ccccc2n1Cc1ccccc1Cl)N/N=C\c1c[nH]c2ccccc12	4.92%
COc1ccc(CN2C(=O)N3Cc4cc(OC)ccc4C3CS2(=O)=O)cc1 (stereo not given)	-0.79%
Cn1nc(C(F)(F)F)c(-c2ccc(F)cc2)c1NC(=O)CSCC(=O)O	-2.02%
COc1ccc(C(=O)OCCN2CCN(C3CN(Cc4cn(Cc5ccccc5F)nn4)S(=O)(=O)C3)CC2)cc1OC (stereo not given)	-4.52%
CCN(C(=O)[C@@H](C1CC1)[C@@H](O)c1ccc2ccccc2c1)c1ccccc1	-1.62%
Cc1ccc(NC(=O)Nc2cc(C)nn2-c2ccccc2)cc1	-1.4%

SMILES	inhibition
COC(=O)C1CN(CC(C)C)CCS(=O)(=O)N1Cc1ccc(C)cc1 (stereo not given)	-8.74%
C=CCN1[C@H](CC(C)C)COc2cccc(N3CCCC3)c2S1(=O)=O	-8.01%
COc1ccc(C(=O)NC2CC(C)(C)NC(C)(C)C2)cc1OC	-2.12%
CCOC(=O)[C@]12CCCC3=C1N(CCC3)C(=O)[C@@H](CC(=O)NCC13CC4CC(CC(C4)C1)C3)C2	0.7%
COc1ccc(Cl)cc1C=CC=NNC(=O)c1ccncc1	-4.19%
COc1cccc(Cn2cc(COC(=O)Nc3ccc(F)cc3)nn2)c1	-1.05%
CC(c1c[nH]c2ccccc12)c1c(-c2ccccc2)n(C)c2ccccc12 (stereo not given)	-2.38%
C[C@H](NC(=O)c1nc[nH]c1C(=O)NCC(=O)OC(C)(C)C)c1ccccc1	-0.12%
O=C(NCC1COc2ccccc2O1)c1ccc(NC(=O)c2cc(F)ccc2F)cc1 (stereo not given)	2.47%
CC(C)N1CCCCC(NC(=O)c2ccc3ccccc3c2)C1=O (stereo not given)	-4.85%
Cc1c(C(C)c2ccccc2O)[nH]c2ccccc12 (stereo not given)	4.61%
COc1ccc(-n2c(COc3ccc(C)cc3)nnc2SCC(=O)Nc2ccc(Oc3ccccc3)cc2)cc1	-2.03%
COc1cccc(/C=C2\CC3(OC(C)=O)CCCN2C3)c1 (stereo not given)	3.86%
O=C(c1c[nH]c2ccccc12)N1CCC(Oc2cccnc2)CC1	1.77%
CC(C)c1ccc(NC(=S)NC2CC3C=CC2C3)cc1 (stereo not given)	1.36%
CC(CCN1CCC(C(O)(c2ccccc2)c2ccccc2)CC1)Oc1ccc(Cl)cc1 (stereo not given)	4.85%
Cc1cc(C)cc(NS(=O)(=O)c2ccc(Oc3ncc(C(F)(F)F)cc3Cl)cc2)c1	10.8% (active)
CCOc1ccc(Oc2c(Cl)cnn(-c3ccc(C)cc3)c2=O)cc1	-4.44%
COP(=O)(O)CNC(=O)OCc1ccccc1	1.95%
CN(CC(=O)Nc1ccc(S(=O)(=O)N2CCCC2)cc1)Cc1ccc(Cl)c(Cl)c1	4.22%
CC(C)C(C#CC1CC1)N(Cc1ccc2c(c1)OCO2)C(N)=NC(=O)/C=C/c1cccc(C(F)(F)F)c1 (stereo not given)	-3.71%
COCCCNC(=O)/C(C#N)=C/c1c(N2CCCCCC2)nc2ccccn2c1=O	-451%
O=C(NC1CCC1)c1ccc(C#Cc2cccc(F)c2)c[n+]1[O-]	-5.18%

SMILES	inhibition
CCN(CC)C(=O)CC[C@H]1CC[C@]2(CCCN(Cc3ccc(Cl)cc3)C2)O1	1.61%
C=CCC[C@@H](Cc1ccc(F)cc1)C(=O)O[C@H](CNC(=O)[C@H](CC=C)CC(=O)N(CCO)Cc1ccccc1)c1ccccc1	13.4% (active)
O=C1[C@H]2[C@@H](c3ccc(C(F)(F)F)cc3)N[C@]3(CCCN(Cc4ccc(Cl)cc4)C3=O)[C@H]2C(=O)N1Cc1ccccc1	6.3%
CCCCNC(=O)C[C@H]1C[C@@]2(C(=O)OC)C(=C[C@H](COCc3ccccc3)O[C@@H]2C)N(Cc2ccc(Cl)cc2Cl)C1=O	1.2%
C[C@@H]1CN([C@H](C)CO)C(=O)CCCn2nncc2CO[C@@H]1CN(C)C(=O)OCc1ccccc1	-3.01%
COC(=O)[C@H](C(C)C)N(CCCc1cn(Cc2ccccc2)nn1)S(=O)(=O)c1ccc(F)cc1Br	2.02%
Cc1onc(C(=O)NN)c1-c1csc(COc2ccccc2)n1	9% (active)
O=S1(=O)c2c(NCc3ccco3)cccc2Oc2ccccc2CN1Cc1cn(Cc2cccc(C(F)(F)F)c2)nn1	-1.67%
C=CCN1C(=O)[C@H](CC(=O)NCCCN2CCCC2=O)[C@@]2(C(=O)OCC)CCCC=C12	-6.27%
COc1ccc(CC(N)c2csc(NC(=O)Nc3ccc(C(C)C)cc3)n2)cc1 (stereo not given)	2.77%
COc1ccc(CSc2nnc(SCC(=O)Nc3ccccc3C(F)(F)F)s2)cc1	1.07%
Cc1ccc(Cn2nnc3c(=O)[nH]c(C4CCN(S(=O)(=O)/C=C/c5ccccc5)CC4)nc32)cc1	8.9% (active)
CCOC(=O)[C@@]12CCC3=C1N(CCC3)C(=O)[C@H](CC(=O)N1CCN(C(=O)c3ccco3)CC1)C2	-6.34%
COCCNC(=O)c1ccc(-n2c(SCc3cccnc3)nc3ccccc3c2=O)cc1	-0.26%
O=C(CSc1nc2ccc(Nc3nc(N4CCOCC4)nc(N4CCOCC4)n3)cc2s1)NCc1ccco1	-1.45%
COc1ccc(S(=O)(=O)N2CCN(C(C)C(=O)Nc3ccc(C(C)C)cc3)CC2)cc1 (stereo not given)	12.4% (active)
COC(=O)c1cccc(NS(C)(=O)=O)c1	-1.45%
Cc1cc(=O)[nH]c(SCC(=O)Nc2ccc(F)cc2F)n1	6.65%
O=Nc1c(O)cc(O)c2ccccc12	10.5% (active)
CC(C)(C)OC(=O)NCCc1ccccc1/C=C/S(=O)(=O)NCc1ccc(F)cc1	1.57%
COc1ccccc1C(=O)CSc1nnc(-c2ccccn2)n1-c1ccccc1	-0.51%
Cc1ccc(NC(=O)CCNS(=O)(=O)c2ccc3c(c2)oc(=O)n3C)cc1C	1.53%
O=C1[C@H]2[C@@H](c3ccc(F)cc3)N3C(=O)N(c4ccc(C(F)(F)F)cc4)C(=O)[C@@]3(Cc3ccccc3)[C@H]2C(=O)N1C1CCCCC1	1.1%

SMILES	inhibition
Cc1ccc(Cn2cc(CN3[C@@H](C)COc4cc(Br)ccc4S3(=O)=O)nn2)cc1	-2.3%
COC(=O)c1c(C)[nH]c(C(=O)/C=C/c2ccc(Cl)cc2)c1C	9.17% (active)
COc1ccc(/C=C2\CC3(OC(C)=O)CCCN2C3)cc1 (stereo not given)	-3.86%
COc1ccc(CN(C)C(=O)CC(c2ccccc2)c2ccccc2)cc1	11% (active)
COc1ccc(OCC(=O)OCC(=O)Nc2ccc(S(=O)(=O)N3CCCCC3)cc2)cc1	-0.04%
COc1cccc(NC(=O)C/C(C)=N/NC(=O)C2CCCCC2)c1	-3.38%
COc1cccc(NS(=O)(=O)c2ccc(-c3coc(C)n3)cc2)c1	0.72%
C[C@H](C(=O)N(C)c1ccccc1)[C@@H](O)c1ccc(Cl)cc1	-3.74%
COc1cccc(/C=N/NC(=O)c2cccc([N+](=O)[O-])c2)c1OS(=O)(=O)c1ccc(C)cc1	9.36% (active)
CC1=CC(C)(C)NC(=S)N1c1ccccc1	-5.69%
O=C(CSc1nc2[nH]c(=O)[nH]c(=O)c2s1)Nc1cccc(F)c1	-3.92%
CCn1c(SCC(=O)c2ccc(Cl)s2)nnc1-c1cccs1	-2.07%
O=C1C(=O)N(Cc2ccc(-c3ccsc3)cc2)c2ccc(OC(F)(F)F)cc21	1.76%
COc1ccc(-c2cc(-c3nnc(SCc4ccc([N+](=O)[O-])cc4)n3N)[nH]n2)cc1	-2.61%
C[C@H](C(=O)N(C)c1ccccc1)[C@@H](O)c1ccc2ccccc2c1	-5.59%
CCOC(=O)c1cccc(NC(=O)CN(C)S(=O)(=O)c2ccc(-c3cocn3)s2)c1	9.31% (active)
Cc1ccccc1NC(=O)Cn1nnc(-c2ccccc2F)n1	1.5%
COc1cc(/C=N/n2c(C)n[nH]c2=S)ccc1OCc1ccccc1	10.8% (active)
CC(c1ccc(N)cc1)c1cn(C)c2ccccc12 (stereo not given)	1.58%
NNC(=O)C1CCCn2c1nc1sc3c(c1c2=O)CCCC3 (stereo not given)	11.2% (active)
Cc1cc(NS(=O)(=O)c2ccc(NC(=O)CSc3nnc(-c4ccc(C(C)(C)C)cc4)n3Cc3ccco3)cc2)nc(C)n1	0.8%
